Results: PubChem BioAssay (NCI)
This is part of a sample that, as a whole, favours compounds with a hit. Of some 79,000 tested, about 15% had one in any assay. Calls of active or inactive are those of the source. No stated cut-off is given here; in the data, active means growth inhibition above about 70%; inactive means the rest. Where a SMILES comes first, the peptide text is derived from it. The star is where a group is joined. Cbz = O=C(OCc1ccccc1)*; Boc = CC(C)(C)OC(=O)*; OSu = O=C1CCC(=O)N1O*; Bn = c1ccc(C*)cc1

Assays:
[1] = NCI Yeast Anticancer Drug Screen. Data for the rad50 strain (AID 155);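 further: 0% = growth of vehicle-only cultures of the same strain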; details: S. cerevisiae rad50 strain growth inhibition, active compounds read high
Procedure, shortened: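 Genetically altered yeast (DNA repair pathway); compound treatment; growth inhibition vs vehicle ctrl.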

[2] = NCI Yeast Anticancer Drug Screen. Data for the mec2-1 strain (AID 157); details: S. cerevisiae mec2-1 strain, active compounds read high
Procedure, shortened: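 Readout is yeast growth inhibition, normalised to vehicle-treated controls, in the mec2-1 strain exposed to compound.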

[3] = NCI Yeast Anticancer Drug Screen. Data for the sgs1 mgt1 strain (AID 161);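 further: 0% = growth of cultures given vehicle only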; details: S. cerevisiae sgs1 mgt1 strain, active compounds read high
Procedure, shortened: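 Compounds are added to genetically altered yeast, and growth is compared with cultures given vehicle alone to give percent inhibition.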

[4] = NCI Yeast Anticancer Drug Screen. Data for the cln2 rad14 strain (AID 165);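 further: 0% = growth equal to vehicle treated cultures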; details: S. cerevisiae cln2 rad14 strain, active compounds read high
Procedure, shortened: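 Relative to vehicle controls, growth inhibition of compound-treated cln2 rad14 yeast was recorded.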

[5] = NCI Yeast Anticancer Drug Screen. Data for the bub3 strain (AID 167); details: S. cerevisiae bub3 mutant strain, active compounds read high
Procedure, shortened: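 Yeast carrying a defined mutation is treated with each compound, and growth is compared with that of vehicle-exposed cells to give inhibition.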

[6] = NCI Yeast Anticancer Drug Screen. Data for the mlh1 rad18 strain (AID 175); details: S. cerevisiae mlh1 rad18 strain growth inhibition, active compounds read high
Procedure, shortened: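 Test agents were incubated with a yeast strain of defined genotype (DNA damage repair defect). Inhibition of growth was derived by comparison with vehicle-exposed cultures.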

[7] = at 5.0 µM (retest, dose inferred, filed as 0.5)
[8] = at 50.0 µM (retest, dose inferred, filed as 5.0)

Measured: growth inhibition

C[C@H]1CC[C@@H]2[C@@H](C)[C@H]3[C@H](C[C@H]4[C@@H]5CC=C6C[C@@H](O)CC[C@]6(C)[C@H]5C[C@H](O)[C@]34C)N2C1
inactive: [1]; [7] -6% | [1]; [8] 8% | [1]; at 50.0 µM -17.8% | [2]; [7] 19% | [2]; [8] -7% | [2]; at 50.0 µM -45.2% | [3]; [7] -3% | [3]; [8] 0% | [3]; at 50.0 µM -7.65% | [4]; [7] 16% | [4]; [8] -2% | [4]; at 50.0 µM 38.9% | [5]; [7] 1% | [5]; [8] -6% | [5]; at 50.0 µM -47.1% | [6]; [7] 1% | [6]; [8] 7% | [6]; at 50.0 µM 3%

CC(C)(C)OC(=O)NC(Cc1ccc(OCc2ccccc2)cc1)C(=O)NC(CCCCNC(=O)OCc1ccccc1)C(=O)ON1C(=O)CCC1=O (configuration not stated) (Boc-Tyr(Bn)-Lys(Cbz)-OSu; configuration not given here)
inactive: [1]; [7] 47% | [1]; at 50.0 µM 64.2% | [2]; [7] 31% | [2]; [8] 66% | [2]; at 50.0 µM 48.5% | [3]; [7] 40% | [3]; [8] 64% | [3]; at 50.0 µM 38.9% | [4]; [7] 31% | [4]; [8] 50% | [4]; at 50.0 µM 55.5% | [5]; [7] 37% | [5]; at 50.0 µM 62.5% | [6]; [7] 51% | [6]; at 50.0 µM 57%
active: [1]; [8] 73% | [5]; [8] 70% | [6]; [8] 83%

[C-]#[N+]C(C)(c1ccccc1)c1ccccc1
active: [1]; [8] 70% | [1]; at 50.0 µM 95.5% | [2]; at 50.0 µM 93.2% | [3]; [8] 79% | [3]; at 50.0 µM 95.5% | [4]; at 50.0 µM 90.1% | [5]; [8] 80% | [5]; at 50.0 µM 94.2% | [6]; [8] 76% | [6]; at 50.0 µM 94.4%
inactive: [1]; [7] -117% | [2]; [7] -34% | [2]; [8] 47% | [3]; [7] -48% | [4]; [7] -59% | [4]; [8] 47% | [5]; [7] -45% | [6]; [7] -101%

Cc1ccccc1NCc1ccccc1Cl
inactive: [1]; [7] -141% | [2]; [7] -55% | [3]; [7] -66% | [4]; [7] -83% | [5]; [7] -65% | [6]; [7] -105%
active: [1]; [8] 98% | [1]; at 50.0 µM 99% | [2]; [8] 99% | [2]; at 50.0 µM 99.5% | [3]; [8] 99% | [3]; at 50.0 µM 98.5% | [4]; [8] 99% | [4]; at 50.0 µM 99% | [5]; [8] 99% | [5]; at 50.0 µM 99.5% | [6]; [8] 98% | [6]; at 50.0 µM 96.7%

Nc1ncnc(N2CCOCC2)c1N
inactive: [1]; [7] -1% | [1]; [8] -5% | [1]; at 50.0 µM 11.7% | [2]; [7] 0% | [2]; [8] 0% | [2]; at 50.0 µM 29.6% | [3]; [7] 3% | [3]; [8] 0% | [3]; at 50.0 µM 0.95% | [4]; [7] -7% | [4]; [8] 2% | [5]; [7] -3% | [5]; [8] -2% | [5]; at 50.0 µM -10.7% | [6]; [7] -4% | [6]; [8] -6%
active: [4]; at 50.0 µM 83.8% | [6]; at 50.0 µM 83.5%

O=C(NCCCNCCCCNCCCNC(=O)c1cc(-c2ccccc2)nc2ccccc12)c1cc(-c2ccccc2)nc2ccccc12
active: [1]; [8] 98% | [1]; at 50.0 µM 90.2% | [2]; [8] 99% | [2]; at 50.0 µM 93.2% | [3]; [8] 99% | [3]; at 50.0 µM 92.8% | [4]; [8] 98% | [4]; at 50.0 µM 91.1% | [5]; at 50.0 µM 92.2% | [6]; [8] 99% | [6]; at 50.0 µM 90%
inactive: [1]; [7] 49% | [2]; [7] 25% | [3]; [7] 34% | [4]; [7] 30% | [5]; [7] 33% | [5]; [8] 64% | [6]; [7] 46%

O=C(NC(Cc1ccc(I)cc1)C(=O)O)c1cccc(Br)c1 (configuration not stated)
inactive: [1]; [7] 24% | [1]; [8] 39% | [1]; at 50.0 µM -14.4% | [2]; [7] 13% | [2]; [8] 6% | [2]; at 50.0 µM -35% | [3]; [7] 23% | [3]; [8] 37% | [3]; at 50.0 µM -20.5% | [4]; [7] 17% | [4]; [8] 34% | [4]; at 50.0 µM -8.15% | [5]; [7] 21% | [5]; [8] 29% | [5]; at 50.0 µM -28.9% | [6]; [7] 23% | [6]; [8] 32% | [6]; at 50.0 µM -15.9%

CN(C)CCCNc1c2ccccc2nc2ccc(F)cc12
inactive: [1]; [7] 0% | [1]; [8] 24% | [1]; at 50.0 µM 27.2% | [2]; [7] -8% | [2]; [8] 26% | [2]; at 50.0 µM 24.4% | [3]; [7] 6% | [3]; [8] 24% | [3]; at 50.0 µM 15.2% | [4]; [7] 8% | [4]; [8] 21% | [5]; [7] 0% | [5]; [8] 6% | [5]; at 50.0 µM 42.5% | [6]; [7] 14% | [6]; [8] 27% | [6]; at 50.0 µM 36.8%
active: [4]; at 50.0 µM 81.8%

CCCC[NH-].CCCC[NH-].[I][Pt+2][I]
inactive: [1]; [7] 30% | [1]; [8] 67% | [1]; at 50.0 µM 29.2% | [2]; [7] 22% | [2]; [8] 49% | [2]; at 50.0 µM 15% | [3]; [7] 48% | [3]; at 50.0 µM 60.6% | [4]; [7] 53% | [4]; [8] 57% | [4]; at 50.0 µM 15.2% | [5]; [7] 56% | [5]; [8] 68% | [5]; at 50.0 µM 49.4% | [6]; [7] 20% | [6]; [8] 62% | [6]; at 50.0 µM 41.4%
active: [3]; [8] 70%
